Most compounds without a hit are left out; they make up all but 7.4% or so of the library.
FLuc modulator – firefly luciferase modulation, counter-screen for miR-21 project | P08659 | purified FLuc, Km substrates, luminescence inhibition | Potency, µM (titrated, usually from 57.5 µM), without a hit: at the top dose activity change, negative = inhibition, usual class: inhibitors | 6.9% of 360,000 active;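 note: plate controls were vehicle for no effect and reference inhibitor for full effect; nearly all actives have a fitted effect of over 55% in size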
Target sequence (P08659 whole entry, looked up): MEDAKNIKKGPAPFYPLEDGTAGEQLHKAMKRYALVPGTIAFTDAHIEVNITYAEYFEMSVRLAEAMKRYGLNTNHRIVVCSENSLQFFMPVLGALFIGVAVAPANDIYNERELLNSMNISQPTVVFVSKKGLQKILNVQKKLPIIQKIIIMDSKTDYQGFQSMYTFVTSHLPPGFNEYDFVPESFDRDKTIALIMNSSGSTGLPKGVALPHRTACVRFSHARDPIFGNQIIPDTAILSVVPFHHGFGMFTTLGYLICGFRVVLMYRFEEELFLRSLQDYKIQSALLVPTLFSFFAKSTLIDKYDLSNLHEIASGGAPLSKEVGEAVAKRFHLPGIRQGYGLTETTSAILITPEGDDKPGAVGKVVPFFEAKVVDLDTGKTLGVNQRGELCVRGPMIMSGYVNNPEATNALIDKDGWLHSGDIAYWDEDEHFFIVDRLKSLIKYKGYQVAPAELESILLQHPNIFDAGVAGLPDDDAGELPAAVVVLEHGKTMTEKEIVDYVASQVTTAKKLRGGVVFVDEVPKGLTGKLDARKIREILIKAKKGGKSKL
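Purified P. pyralis luciferase, 10 nM final, with Km-level 10 uM D-luciferin and 10 uM ATP in 50 mM Tris acetate pH 7.5, 10 mM Mg acetate, 0.01% Tween-20, 0.05% BSA; 6-point qHTS titration about 60 µM downward; luminescence read.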
ELG1 genotoxic – induces genotoxicity in HEK293T cells with luciferase-tagged ELG1 | AID 504466 | Potency, µM (top dose mostly 46 µM), for inactives: top-dose activity change, positive = activation, most hits filed as activators | 1.3% of 330,000 active | HEK293T ELG1-luciferase reporter, luminescence, 16 h; note: % of control where 0% means no effect; nearly all actives have a fitted effect of over 60% in size
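DMSO vehicle served as control against compound-treated ELG1-luciferase HEK293T cells; exposure lasted 16 hr at 37 °C and 5% CO2, followed by ONE-Glo luminescence detection after 30 min.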
Rab9 promoter act – activates the Rab9 promoter; 2.8% of 320,000 active; AID 485297; Huh7 Rab9 promoter-luciferase reporter, luminescence, 24 h; Potency, µM (top dose mostly 9.22 µM), for inactives: at the highest dose activation, negative = inhibition, actives largely listed as activators; note: % of control where 0% means no effect; nearly all actives have a fitted effect of over 60% in size
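Rab9 promoter-driven luciferase in stably transfected Huh7 cells; 1500 cells/well rested 2 h, exposed to compound in DMSO for 24 h at 37 °C, 5% CO2. Luminescence read 10 min after adding luciferase reagent at ambient temperature.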
SMN2 splice up – SMN2 splice variant enhancement. HEK293 SMN2-luciferase splicing reporter, luminescence, 30-36 h. 2.8% of 210,000 active. Potency, µM (series often up to 46.1 µM), without a hit: at the highest dose activity change, positive = activation, usual class: activators; note: % of control where 0% means no effect; nearly all actives have a fitted effect of over 55% in size
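HEK293 cells carry an SMN2 minigene-luciferase reporter in which exon 7 inclusion puts luciferase in frame. Cells were seeded at 2000 cells/well, attached for 10-12 hours, then exposed to compounds for 30-36 hours at 37C before ONE-Glo luminescence.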
NPC1 promoter act – activators of NPC1 promoter; Huh7 NPC1 promoter luciferase reporter, 24 h; Potency, µM (doses to about 9.22 µM), for inactives: at the top dose activation, most hits filed as activators; 2.4% of 320,000 active; note: % of control where 0% means no effect; nearly all actives have a fitted effect of over 60% in size
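Compounds in DMSO were transferred onto Huh7 NPC1-luciferase reporter cells pre-incubated 2 h; after 24 h at 37 °C, Amplite reagent was dispensed and luminescence recorded 10 min later.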
Starred values were filed as active, the others as inactive; ? = inconclusive; . = not tested or not shown. Calls come from the whole dose curve; as a rule, active = well fitted curve in the direction sought with a large enough effect; inconclusive = small, poorly fitted or top-dose-only effect, or another doubt; inactive = no such curve, though single readings can be large; an effect the other way counts as inactive or inconclusive. Potency is the fitted concentration of half-maximal effect.

SMILES	FLuc modulator	ELG1 genotoxic	Rab9 promoter act	SMN2 splice up	NPC1 promoter act
O=C(Nc1nc(-c2ccccc2)cs1)NC1CCCCC1	?	23µM*	20%	-28%	17%
CCN(CC)C(=O)CNC(=O)c1nn(-c2ccc(OC)c(Cl)c2)c(=O)c2ccccc12	?	-2%	3%	.	2%
C#CCNC(=O)C1=C[C@@H](C2CCCCC2)C[C@@H](OCc2ccc(CO)cc2)O1	15µM*	5%	-5%	.	1%
COC(=O)c1cc2sc(C)cc2n1Cc1nc(-c2ccc(C)cc2)oc1C	-5%	.	.	-4%	.
Cc1nc2c3cc(F)ccc3n(Cc3ccccc3)c2s1	-2%	18%	-6%	-5%	-2%
Nc1n[nH]c(-c2ccccc2)n1	1%	1%	-3%	-5%	3%
O=C(O)COc1ccc(/C=C/C(=O)c2ccc(C3CCCCC3)cc2)cc1	0.38µM*	3%	?	.	?
O=C(Nc1cc2ccc(O)cc2oc1=O)c1ccccc1	5.4µM*	.	.	.	.
COc1ccc(NC(=O)Cc2c(F)cccc2Cl)cc1	?	?	22%	?	20%
COc1cccc(CNC(=O)CSc2n[nH]c(-c3ccccc3Cl)n2)c1OC	-16%	.	.	.	.
Cc1[nH]n(-c2ccccc2)c(=O)c1N=Nc1ccc(F)cc1	2.7µM*	?	?	.	28%
FC(F)(F)c1ccc(NCc2ccccn2)nc1	17µM*	?	?	.	?
COc1ccc(CN(Cc2ccco2)c2cnc(S(C)(=O)=O)nc2C(=O)Nc2ccc(C)c(C)c2)cc1	-7%	.	.	.	.
Cc1cc(C)n2ncc(/C(N)=N/OC(=O)Nc3ccccc3)c2n1	27µM*	-8%	0%	.	-1%
CC(Sc1nc(N)cc(N)n1)C(=O)NCCC1=CCCCC1 (stereo not given)	1%	0%	5%	.	-6%
COc1ccc(-c2cn3nc(SCC(=O)NC4CCCCC4)ccc3n2)cc1	0.34µM*	?	0.71µM*	.	0.56µM*
CCn1c(=O)c2cc(C(=O)NCCc3ccc(OC)c(OC)c3)sc2c2ccccc21	-8%	.	.	0%	.
CC(C)NC(=O)c1ccc(C(C)C)cc1	?	10%	12%	.	18%
Cc1nnc(SCC(=O)c2cc(C)n(C3CC3)c2C)s1	12µM*	?	2µM*	25µM*	2.2µM*
Cc1ccc(-c2nnc(-c3ccccc3)o2)cc1	2.7µM*	?	1.4µM*	2.8µM*	3.2µM*
CC1CCN(c2nc(-c3ccncc3)nc3ccccc23)CC1	2%	-6%	-3%	0%	-3%
Cc1ccc(Nc2cc(-n3cccn3)ncn2)c(C)c1	11µM*	7.3µM*	2.5µM*	24%	3.5µM*
CC(=O)Nc1ccc(C23CC4CC(CC(C4)C2)C3)cc1	15µM*	9%	2%	.	?
COc1ccccc1C(=O)Nc1nc(-c2cccs2)c(NC(C)=O)s1	0.76µM*	9.2µM*	?	?	19%
CCOC(=O)C(=O)Nc1ccc(OCc2ccccc2)cc1	?	0%	-3%	.	-3%
O=C(Nc1ccc(Cl)cc1)c1nc[nH]c1C(=O)NCCCCNC(=O)c1[nH]cnc1C(=O)Nc1ccc(Cl)cc1	.	-10%	.	.	.

Bioassay records from PubChem BioAssay.
